MCF10A rerep – induces DNA re-replication in MCF 10a normal breast cells. Potency, µM (doses to about 46.1 µM), for inactives: top-dose activity, positive = re-replication, most hits filed as activators. AID 624296. MCF 10A DNA re-replication, Hoechst nuclear intensity, 48 h. 2.9% of 350,000 active; further: potency means the concentration at half of the fitted maximal effect; % of control where 0% means no effect; nearly all actives have a fitted effect of over 50% in size
SW480 rerep – inducers of DNA re-replication in SW480 colon cancer cells. SW480 DNA re-replication, Hoechst DNA content imaging, 48 h. Potency, µM (series often up to 46.1 µM), inactives show top-dose re-replication activation, hits mostly activators. AID 624297. 1.8% of 340,000 active; further: potency means the concentration at half of the fitted maximal effect; % of control where 0% means no effect; nearly all actives have a fitted effect of over 55% in size
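DNA re-replication was detected as more nuclei of elevated Hoechst intensity after 48 hr exposure to compound (23 nL pinned per well of 250 cells).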
KB-V1 cytotox – kills drug-selected multidrug resistant KB-V1 cells; KB-V1 MDR cells viability, CellTiter-Glo, 72 h; 3.4% of 400,000 active; Potency, µM (top dose mostly 46.1 µM), actives largely listed as cytotoxic; further: potency means the concentration at half of the fitted maximal effect; on the % scale 0 is the no-effect control and ±100 the full control effect; nearly all actives have a fitted effect of over 60% in size
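KB-V1, DMEM (no phenol red) + 10% FBS; cpd pin-transferred, titration series; 72 h, 37 degrees C; CellTiter-Glo, luminescence. Data normalized, curve-fit.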
ASM inhibitor – human S-ASM enzyme inhibition; P17405; placental ASM, HMU-PC fluorogenic substrate, 60 min; Potency, µM (series often up to 57.5 µM), for the others: top-dose activity change, negative = inhibition, usual class: inhibitors; 0.006% of 340,000 active; AID 504937; further: potency means the concentration at half of the fitted maximal effect
Target sequence (P17405 47-631 limits assumed): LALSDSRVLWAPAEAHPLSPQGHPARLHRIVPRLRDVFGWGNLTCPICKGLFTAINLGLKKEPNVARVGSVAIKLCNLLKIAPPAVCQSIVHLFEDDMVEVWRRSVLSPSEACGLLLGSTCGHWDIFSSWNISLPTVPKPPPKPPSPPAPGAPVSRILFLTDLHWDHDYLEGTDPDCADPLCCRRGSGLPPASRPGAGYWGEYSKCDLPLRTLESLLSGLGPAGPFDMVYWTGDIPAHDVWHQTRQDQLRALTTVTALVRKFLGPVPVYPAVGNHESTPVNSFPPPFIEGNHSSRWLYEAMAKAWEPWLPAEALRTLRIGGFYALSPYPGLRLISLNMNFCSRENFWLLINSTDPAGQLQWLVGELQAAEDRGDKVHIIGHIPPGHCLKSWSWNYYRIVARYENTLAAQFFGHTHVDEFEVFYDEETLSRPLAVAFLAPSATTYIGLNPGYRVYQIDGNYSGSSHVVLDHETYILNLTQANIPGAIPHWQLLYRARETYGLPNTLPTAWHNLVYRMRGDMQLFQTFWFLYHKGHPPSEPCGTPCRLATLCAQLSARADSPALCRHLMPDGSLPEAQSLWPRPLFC
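Fluorogenic HMU-PC substrate (9 uM final) is turned over by placental ASM in 60 min at 37 C after a 10 min compound preincubation. Reaction ended by alkaline stop (pH 10), with fluorescence read at 386/447 nm.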
Giardia kill – Giardia lamblia killing; Giardia lamblia trophozoite viability; activity change, % at 7.66 µM, hits read low; 0.15% of 340,000 active; in the data active means activity change below about -80%; inconclusive means between about -30% and that limit;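 further: parasites exposed to compound for two days anaerobically before the ATP read; on the % scale 0 is the no-effect control and ±100 the full control effect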
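ATP-content bioluminescence gauges trophozoite survival. Cells (100/well) receive compound and incubate anaerobically for 48 hrs at 37 deg C; detection reagent follows for 15-30 min at room temperature.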
KB-3-1 cytotox – KB-3-1 parental cell cytotoxicity. KB-3-1 viability, CellTiter-Glo ATP luminescence, 72 h. Potency, µM (series often up to 46.1 µM), usual class: cytotoxic. 1.4% of 400,000 active. AID 1347075; further: potency means the concentration at half of the fitted maximal effect; on the % scale 0 is the no-effect control and ±100 the full control effect; nearly all actives have a fitted effect of over 60% in size
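Using CellTiter-Glo luminescence, growth of non-resistant KB-3-1 adenocarcinoma cells is assessed 72 h after pin-tool compound addition at 37 °C. Normalized responses across the concentration series yield fitted curves.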
The depositor's hits bear a star; i = inactive; ? = inconclusive; nt = not tested or not shown; [ ] = dose if it differs, or a comment. Sampled rows, rich in hits. Any-hit rate of the full collection: about 6.9%. Unless noted, the call rests on the fitted dose curve; in most records, active means well fitted curve in the direction sought with a large enough effect; inconclusive means small, poorly fitted or top-dose-only effect, or another doubt; inactive means no such curve, though single readings can be large; an effect the other way counts as inactive or inconclusive.

SMILES	MCF10A rerep	SW480 rerep	KB-V1 cytotox	ASM inhibitor	Giardia kill	KB-3-1 cytotox
Cc1cc(C(=O)Nc2sc3c(c2C#N)CCCC3)no1	?	11.6µM*	?	-2.0%	-15.7	?
Cc1ccc(C(=O)Nc2nnc(SCC(=O)N3CCCc4ccccc43)s2)cc1	?	4.2%	23.1µM*	-6.1%	-125.5*	i
CCOC(=O)C1=C(CSc2nc3ccccc3s2)NC(=O)NC1c1ccc(OC)cc1 (configuration not stated)	5.4%	-2.4%	16.4µM*	-8.1%	0.7	?
CC1(C(=O)Nc2cccc(C(F)(F)F)c2)Cc2c(-c3ccc4c(c3)OCO4)ccnc2O1 (configuration not stated)	nt	nt	i	nt	nt	?
COc1ccc(NC(C)=O)cc1S(=O)(=O)N1CCc2ccccc21	?	-5.5%	i	0.9%	-4.0	i
Cn1nc(-c2ccccc2)c(CO)c1Oc1cccc(C(F)(F)F)c1	4.7%	-0.8%	i	-1.7%	22.1	i
CCC(CC)CN1CCC(CN2C(=O)C(=O)NC[C@@H]2CC(C)C)CC1	nt	nt	i	nt	nt	i
O=c1c2c(nc3c(-c4ccccc4)c[nH]n13)CCCC2	-0.7%	2.7%	?	-2.0%	8.8	20.6µM*
CC(=O)n1c(=O)c2ccccc2c(=O)n1-c1ccccc1	-14.6%	-3.6%	i	0.8%	4.9	i
COc1ccc(OC)c(NC(=O)c2c(NCc3ccc(N(C)C)cc3)sc3c2CCCC3)c1	nt	nt	i	nt	nt	i
COc1ccccc1NC(=O)C1=C(C)N(c2ccccc2)C(=S)NC1c1cccc(C(F)(F)F)c1 (configuration not stated)	15.8%	25.1%	8.2µM*	-5.1%	-15.7	?
Cc1[nH]c2ccccc2c1C(=O)C(C)OC(=O)c1ccc(NC(=O)CC#N)cc1 (configuration not stated)	17.9%	-3.7%	i	-4.5%	-10.4	i
CCOc1cccc2sc(NC(=O)CCS(=O)(=O)c3ccccc3)nc12	20.6µM*	20.6µM*	?	-1.6%	-7.4	?
Cc1onc(-c2ccccc2)c1C(=O)Nc1sc2c(c1C#N)CCC2	?	?	4.61µM*	-14.2%	4.9	?
CC1CCN(c2nc(/C=C/c3ccccc3)nc3ccccc23)CC1	20.6µM*	0.9%	?	-16.8%	13.3	i
CCOC(=O)C1CCCN(C(=O)c2cc3c(C)nc4ccccc4c3o2)C1 (configuration not stated)	19.8%	-1.1%	13µM*	0.7%	-3.5	i
O=C(COC(=O)c1ccccc1[N+](=O)[O-])NCCCc1ccccc1	18.4µM*	-15.0%	i	-6.0%	4.0	i
OC(Cc1cccnc1)(Cc1cccnc1)c1cc2ccccc2[nH]1	24.5%	0.8%	i	5.7%	19.2	i
CC(=O)Nc1ccc(NC(=O)c2nc(S(=O)(=O)Cc3ccccc3)ncc2Cl)cc1	?	-18.8%	i	0.4%	-22.9	i
COc1cccc(CN2CCN(C(=O)c3ccco3)CC2)c1	0.581µM*	-22.6%	i	7.0%	14.6	i
O=C1c2cccc(OCC(=O)N3CCCc4ccccc43)c2CCN1Cc1ccc(F)cc1	14.6µM*	10.3%	9.2µM*	-2.7%	-3.8	?
CCCCS(=O)(=O)/C=C\C=C/S(=O)(=O)CCCC	?	?	i	-5.4%	-16.8	7.31µM*
O=C(NC1CCCCC1)c1cc2c(Cl)nc3ccccc3c2s1	nt	nt	?	nt	nt	i
O=C(Nc1ncn[nH]1)c1ccc(Cl)c(S(=O)(=O)N2CCCCCC2)c1	19.6%	0.8%	20.6µM*	-1.3%	-3.5	i
O=C(NCCC1CCCCN1S(=O)(=O)c1cccs1)C(=O)NCc1ccccc1 (configuration not stated)	?	?	14.6µM*	4.7%	-9.3	?
SMILES	MCF10A rerep	SW480 rerep	KB-V1 cytotox	ASM inhibitor	Giardia kill	KB-3-1 cytotox
O=C(O)CO.[NH2-].[NH2-].[Pt+2]	-0.8%	-5.8%	nt	nt	nt	nt
Cc1oc(C(C)(C)C)cc1C(=O)N1CCN(C(c2ccccc2)c2ccccc2)CC1	11.6µM*	?	i	-2.3%	43.8	i
COc1ccc(Cl)cc1S(=O)(=O)N1CCC(C(=O)NCc2ccco2)CC1	-2.6%	-6.4%	i	1.4%	-13.8	i
CC(C)c1ccccc1NC(=S)NCCCn1ccnc1	0.731µM*	-51.8%	i	5.2%	13.1	i
CSc1ccc(CCNC(=O)CCc2c(C)nc3cc(-c4ccccc4)nn3c2C)cc1	nt	nt	i	nt	nt	i
Cc1c(Cl)cccc1NC(=O)Nc1nnc(N(C)C2CCCCC2)s1	nt	nt	i	nt	nt	i
CCN(CC)c1nc(C#N)cc(-c2ccc(OC)cc2)n1	14.6µM*	11.6µM*	5.8µM*	63.8%	?	7.31µM*
Cc1onc(-c2c(F)cccc2Cl)c1C(=O)Nc1cccc(Cn2cccn2)c1	-8.1%	4.0%	20.6µM*	1.1%	-4.8	i
COc1ccc(-n2c(C)cc(C(=O)Cn3nnc4ccccc4c3=O)c2C)cc1	19.2%	4.3%	i	-1.5%	16.3	i
Clc1ccc(C2=NN(c3ccccc3)C(c3ccco3)C2)cc1 (configuration not stated)	0.731µM*	3.66µM*	i	i	25.2	i
Cc1cc(C)n(CCNS(=O)(=O)c2ccc(C)c(C)c2)n1	-12.5%	-4.0%	?	0.6%	19.7	i
COc1ccc(NC(=O)c2ccc(NCCCN3CCOCC3)c([N+](=O)[O-])c2)cc1	13.5%	-5.1%	9.2µM*	-24.4%	25.4	?
CC1Cc2cc(S(=O)(=O)NCCc3ccc(Cl)cc3)ccc2N1C(=O)C1CCC1 (configuration not stated)	nt	nt	i	nt	nt	?
COc1ccccc1N1CCN(c2ccc(-c3ccccc3)nn2)CC1	2.59µM*	4.11µM*	2.06µM*	-0.9%	?	2.06µM*
O=C(c1cccs1)N1CCN(C(=O)c2cccs2)C1=S	5.8µM*	16.4µM*	2.91µM*	3.9%	16.3	14.6µM*
Clc1ccc(Cn2cc3c(n2)-c2cc4ccccc4n2C3)cc1	nt	nt	i	nt	11.1	i
